Assay results reported in PubChem BioAssay (Tox21).
Values joined by “and” are separate entries in the source; they are usually repeats but may differ in a detail not shown here. Identical values can stand only once. Inconclusive results are not listed. A call without a number means that no potency is given here. A structure can be active in one record and inactive in another. Active and inactive are the calls of the source. Calls follow the shape of the full dose curve.

Target: 5-hydroxytryptamine receptor 2A (Homo sapiens) (UniProt P28223)
Sequence (P28223 whole entry, looked up): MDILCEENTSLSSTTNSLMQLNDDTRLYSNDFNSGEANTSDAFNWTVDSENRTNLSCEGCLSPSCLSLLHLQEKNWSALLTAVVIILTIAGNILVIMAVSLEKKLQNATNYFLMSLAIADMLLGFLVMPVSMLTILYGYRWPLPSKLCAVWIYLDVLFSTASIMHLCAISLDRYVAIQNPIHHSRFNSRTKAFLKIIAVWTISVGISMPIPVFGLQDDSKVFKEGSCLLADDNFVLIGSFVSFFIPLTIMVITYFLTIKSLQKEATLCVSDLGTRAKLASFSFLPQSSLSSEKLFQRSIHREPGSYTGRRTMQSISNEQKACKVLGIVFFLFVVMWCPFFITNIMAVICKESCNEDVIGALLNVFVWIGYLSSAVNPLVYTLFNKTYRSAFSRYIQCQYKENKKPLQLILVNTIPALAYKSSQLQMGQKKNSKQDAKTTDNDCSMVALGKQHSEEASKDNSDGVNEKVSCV
Assay: 5-hydroxytryptamine receptor 2A (HTR2A) small molecule antagonists, cell-based qHTS assay (AID 1963586); also: nearly all actives have a fitted effect of over 45% in size
Method in brief: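 Antagonist-mode intracellular calcium assay: DOI (4 nM) added after 5 min compound pre-incubation at room temperature to dye-loaded HTR2A-CHO cells. Fluorescence followed for 3 min, sampled every second.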
Potency is read from the fitted curve at half-maximal effect.

Structure (SMILES) | Potency
C[C@]12C[C@H](O)[C@H]3[C@@H](CCC4=CC(=O)CC[C@@]43C)[C@@H]1CC[C@@H]2C(=O)CO | inactive
c1ccncc1 | inactive
CCCCC(CC)COC(=O)c1ccc(N(C)C)cc1 (configuration not stated) | inactive
C=C(C)C(=O)OCC(CC)(COC(=O)C(=C)C)COC(=O)C(=C)C | inactive
CC1(C)CC(N)CC(C)(CN)C1 (configuration not stated) | inactive
CC1(C)NC(=O)N(c2ccc([N+](=O)[O-])c(C(F)(F)F)c2)C1=O | inactive
C=Cc1ccc(C)cc1 | inactive
OCCCc1ccccc1 | inactive
CCCCCCCCC | inactive
CC(C)OC(=O)COc1ccc(Cl)cc1Cl | inactive
CCCCC(CC)COC(=O)C(C#N)=C(c1ccccc1)c1ccccc1 (configuration not stated) | inactive
COc1ccc(C(=O)c2ccccc2O)c(O)c1 | inactive
O=CCCCC=O | inactive
O=C(O)CCCCCCCC(=O)O | inactive
C=C(C)C1CC=C(C)CC1 (configuration not stated) | inactive
O=[N+]([O-])c1ccccc1C(F)(F)F | inactive
CC(C)OP(=O)(CP(=O)(OC(C)C)OC(C)C)OC(C)C | inactive
CCCCNC(=O)NS(=O)(=O)c1ccc(C)cc1 | inactive
Cc1cc(C)c(C)cc1C | inactive
O=c1cc[nH]c(=O)[nH]1 | inactive
C=C(C)C(N)=O | inactive

Structure (SMILES) | Potency
O=[N+]([O-])c1cc(C(F)(F)F)ccc1Cl | inactive
CC/C=C(\C(=O)N[C@@H]1C(=O)N2C(C(=O)OCOC(=O)C(C)(C)C)=C(COC(N)=O)CS[C@H]12)c1csc(N)n1 | inactive
CC(=O)Nc1ccc(CC(=O)O)cc1 | inactive and 410 nM (active)
C[Si](C)(C)O[Si](C)(C)C | inactive
CC(=O)OCCC(C)C | inactive
O=c1c(O)c(-c2ccc(O)cc2)oc2cc(O)cc(O)c12 | inactive
COc1ccccc1O | inactive
O=C(OCc1ccccc1)c1ccccc1O | inactive
C=C(C)C(=O)O[C@H]1C[C@@H]2CC[C@@]1(C)C2(C)C | inactive
OCC1CCCO1 (configuration not stated) | inactive
CCOC(=O)C1OC1c1ccccc1 (configuration not stated) | inactive
[O-]/[N+](=N\O)c1ccccc1 | inactive
CC(=O)c1ccc(O)cc1 | inactive
Cc1ccc(S(=O)(=O)O)cc1C | inactive
c1ccc2ccccc2c1 | inactive
O=C(c1ccccc1)c1ccc(O)c(O)c1O | inactive
O=c1[nH]nnc2ccccc12 | inactive
Cc1ccc(C(C)C)cc1 | inactive
CC(C)c1ccc(C(C)C)cc1 | inactive
Nc1ccc2c(c1)C(=O)c1ccccc1C2=O | inactive
CCCCCCCCCCC=CC1CC(=O)OC1=O (configuration not stated) | inactive

Structure (SMILES) | Potency
C=CC[N+](C)(C)CC=C | inactive
C[N+](C)(C)CCCCCC[N+](C)(C)C | inactive
C1COCCN1 | inactive
CCOC(=O)c1ccc(O)cc1 | inactive
CC(=O)CCc1ccccc1 | inactive
Cc1ccc(S(=O)(=O)Oc2ccc(N=Nc3ccc(-c4ccc(N=Nc5c(O)ccc6cc(S(=O)(=O)O)cc(S(=O)(=O)O)c56)c(C)c4)cc3C)cc2)cc1 | inactive
CCCCCCOCCO | inactive
CSc1ccc(Cl)cc1 | inactive
CC(O)CN(CCN(CC(C)O)CC(C)O)CC(C)O (configuration not stated) | inactive
CC(=O)OCc1ccc2c(c1)OCO2 | inactive
O=C=Nc1ccc(Cc2ccc(N=C=O)cc2)cc1 | inactive
CC(C)CC(=O)CC(C)C | inactive
CCOc1ccc(NC(=O)CC(C)O)cc1 (configuration not stated) | inactive
CCC(C)OC(=O)c1ccc(O)cc1 (configuration not stated) | inactive
O=C(OCC1CCC2OC2C1)C1CCC2OC2C1 (configuration not stated) | inactive
O=C(c1cc(O)c(O)c(O)c1)c1ccc(O)c(O)c1O | inactive
C=C[Si](OCCOC)(OCCOC)OCCOC | inactive
CCCCCCCCCCO | inactive
Cc1cccc(C(=O)O)c1 | inactive
CC(=O)CCC=C(C)C | inactive
